# CSC inhib: blocks cancer stem cells; cancer stem cell-like cells viability, luminescence; inhibition, % at 7.5 µM; hit rate 1.1% among 300,000; in the data active = inhibition above about 75%; tested in HMLE shEcad cells
# Gli-Sufu antag: blocks Gli-Sufu signaling in a luciferase reporter | Sufu-KO-LIGHT fibroblasts, Gli luciferase reporter luminescence | inhibition, % at 5 µM | hit rate 0.74% among 340,000;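 active = inhibition above about 55%, limit read from the data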;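 note: 0% = DMSO-treated cells and 100% = wells with medium but no cells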
# 697 NFkB inh: lowers PMA/ionomycin-induced NF-kB signal in 697 B cells. 697 B-cell NF-kB luciferase reporter, 16 h. inhibition, % at 4 µM. hit rate 0.33% among 330,000; in the data active = inhibition above about 35%
# Jurkat NFkB inh: lowers PMA/ionomycin-induced NF-kB signal in Jurkat cells. AID 435003. PMA/ionomycin-induced NF-kB luciferase reporter, luminescence. inhibition, % at 4 µM. hit rate 0.53% among 330,000; in the data active = inhibition above about 50%
# Mdm2 MdmX PPI: disrupts the human Mdm2-MdmX interaction | SaOS-2 split-luciferase Mdm2/MdmX complementation, luminescence | inhibition, % at 8 µM | hit rate 3% among 330,000;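 active = inhibition of at least 50% at 8 µM in the primary screen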
# Target sequence (O15151 whole entry, looked up): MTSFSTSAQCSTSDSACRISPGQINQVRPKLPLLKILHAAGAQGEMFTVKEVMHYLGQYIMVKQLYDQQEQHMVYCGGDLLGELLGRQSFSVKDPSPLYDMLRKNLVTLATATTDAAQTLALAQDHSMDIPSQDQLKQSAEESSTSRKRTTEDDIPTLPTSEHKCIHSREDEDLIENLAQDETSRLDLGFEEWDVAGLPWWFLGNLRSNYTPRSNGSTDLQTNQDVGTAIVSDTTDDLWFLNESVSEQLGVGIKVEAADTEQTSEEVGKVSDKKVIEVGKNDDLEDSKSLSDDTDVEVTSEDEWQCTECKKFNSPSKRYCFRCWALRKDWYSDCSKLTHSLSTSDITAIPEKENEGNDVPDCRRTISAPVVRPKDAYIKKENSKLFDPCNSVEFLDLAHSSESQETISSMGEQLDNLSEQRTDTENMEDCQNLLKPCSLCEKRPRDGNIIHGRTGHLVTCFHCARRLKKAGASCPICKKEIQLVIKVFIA
# Target sequence (Q00987 whole entry, looked up): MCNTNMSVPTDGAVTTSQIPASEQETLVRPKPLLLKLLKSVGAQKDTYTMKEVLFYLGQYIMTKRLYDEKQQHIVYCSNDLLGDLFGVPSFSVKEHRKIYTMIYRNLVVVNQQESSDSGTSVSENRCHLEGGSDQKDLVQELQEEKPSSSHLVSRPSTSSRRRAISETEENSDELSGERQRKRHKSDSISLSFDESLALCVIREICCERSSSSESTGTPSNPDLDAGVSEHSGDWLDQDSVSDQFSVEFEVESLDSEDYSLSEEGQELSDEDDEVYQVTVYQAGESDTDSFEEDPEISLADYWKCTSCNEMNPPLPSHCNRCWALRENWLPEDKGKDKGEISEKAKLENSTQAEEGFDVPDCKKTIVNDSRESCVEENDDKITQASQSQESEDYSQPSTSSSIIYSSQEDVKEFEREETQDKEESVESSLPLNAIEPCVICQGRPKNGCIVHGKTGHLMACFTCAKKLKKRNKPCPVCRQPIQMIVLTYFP
# aSyn UTR inh: 5' untranslated region of α-synuclein, MLPCN primary screen | hit rate 0.82% among 300,000 | alpha-synuclein 5'UTR reporter, inhibitor activity | AID 1813 | inhibition, % (tested at 7.5 µM); in the data active = inhibition above about 60%;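 note: H4 neuroglioblastoma cells stably carrying SNCA 5'UTR luciferase fusion; 0% = DMSO wells and 100% = positive control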
# Mdm2 MdmX conf: confirmation of human Mdm2/MdmX interaction inhibitors | shares compounds with Mdm2 MdmX PPI | Mdm2-MdmX binding, luminescent assay | inhibition, % at 8 µM | hit rate 55% among 10,000 | AID 489028; in the data active = inhibition above about 40%
# Full FLuc ctr: full-length luciferase inhibition in Mdm2/MdmX counter-screen; shares compounds with Mdm2 MdmX PPI; SaOS-2 full-length luciferase counterscreen, luminescence; inhibition, % at 8 µM; hit rate 77% among 6,200; AID 504607;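 active = mean inhibition at 8 µM reaching about 37%, which flags the compound as non-specific, limit read from the data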;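 note: p53-null SaOS-2 cells with luciferase driven by a doxycycline-inducible promoter; compound on cells about two nights before reading with doxycycline added after day one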
# The depositor's hits bear a star; nt = no result shown. Hits are enriched below; roughly 4.5% of the tested compounds scored in any of these assays.
SMILES,CSC inhib,Gli-Sufu antag,697 NFkB inh,Jurkat NFkB inh,Mdm2 MdmX PPI,aSyn UTR inh,Mdm2 MdmX conf,Full FLuc ctr
CS(=O)(=O)c1ccccc1C(=O)Nc1ccc(-c2nc3ccccc3[nH]2)cc1,-3,-29,-50,-51,-58,-156,nt,nt
COCCCNCCCOc1ccc(C(C)(C)c2ccccc2)cc1,nt,8,3,-6,34,-44,nt,nt
O=C(C1=C[C@H](c2ccccc2)C[C@H](OCc2ccc(CO)cc2)O1)N1CCN(Cc2ccccc2)CC1,-8,-5,4,7,32,14,nt,nt
O=C(/C=C/c1ccc(Cl)c([N+](=O)[O-])c1)Nc1ccc(NC(=O)c2ccco2)cc1,nt,42,nt,nt,nt,2,nt,nt
N#C/C(=N\Nc1cccc(C(F)(F)F)c1)C(=O)c1ccsc1,52,31,-50,-15,78*,-109,63*,67*
O=C1c2cccc3cccc(c23)C(=O)N1c1nccs1,nt,-2,11,9,-5,nt,nt,nt
Cc1ccc(Cn2ncc(Cl)c(Cl)c2=O)cc1,-8,10,7,7,80*,-45,51*,5
COc1ccc(COc2ccsc2C(=O)Nc2ccc(Cl)c(Cl)c2)cc1,17,3,2,-12,76*,-68,7,nt
CCOc1ccc(-n2nnnc2SCC(=O)Nc2cccc(O)c2)cc1,0,14,-51,-10,-9,5,nt,nt
CCN(C(=O)COC(=O)Cc1ccc(F)cc1)c1c(N)n(Cc2ccccc2)c(=O)[nH]c1=O,-9,-6,2,5,-4,nt,nt,nt
COc1ccccc1/C=C\C(=O)NCC(=O)N/N=C/c1cccc(OC)c1O,72,-20,-3,16,51*,28,18,nt
C/C(=N/NC(=O)CNC(=O)c1ccccn1)c1ccccc1,6,-14,11,-2,9,-11,nt,nt
CSc1cc(-c2ccc(Cl)cc2)n(Cc2ccccc2)c(=O)c1C#N,61,1,11,3,98*,-3,7,nt
COc1ccccc1NS(=O)(=O)c1cc([N+](=O)[O-])ccc1N/N=C/c1c[nH]c2ccccc12,68,8,-5,-9,72*,0,25,nt
CC(=O)Oc1ccc(N2C(=O)c3cccc4c([N+](=O)[O-])ccc(c34)C2=O)cc1,38,9,4,8,70*,15,5,nt
CC(C)n1cc(/C=C2/NC(=O)N(c3cccc(Cl)c3)C2=O)c2ccccc21,54,11,-1,32,62*,2,65*,43*
O=C(Nc1ccc(Br)cc1)Nc1ccccc1F,16,-22,-164,-131,-226,-232,nt,nt
COc1ccccc1-c1oc2ccccc2c1C#CCCO,-32,8,-9,-3,4,nt,nt,nt
CCOC(=O)C(Cc1c[nH]c2ccccc12)NC(=O)c1ccccc1Br (centres undefined),-11,-21,-27,-20,-6,-56,nt,nt
Cc1noc(-c2ccc(Cl)cc2)c1C(=O)O/N=C(\N)c1ccc(C(C)(C)C)cc1,171*,6,-38,7,100*,43,98*,60*
COc1cc2c(OC(C)=O)c3c(c(-c4ccc5c(c4)OCO5)c2cc1OC)C(=O)OC3,-5,40,-58,7,86*,113*,74*,48*
Cc1c(Cc2ccc3c(c2)OCO3)sc(NC(=O)C(C)(C)C)c1C#N,48,-4,-23,24,58*,-12,36,nt
COc1ccc(-c2cc(C)no2)cc1S(=O)(=O)NCC1CCN(Cc2cc(C)ccc2C)CC1,14,33,7,10,61*,-12,22,nt
Cc1nc(N)c(C#N)c(-c2cccnc2)c1C,-16,-3,-16,10,51*,18,28,nt
O=C1C2CCC(C2)C1CN1CCOCC1 (centres undefined),nt,4,nt,nt,nt,nt,nt,nt
SMILES,CSC inhib,Gli-Sufu antag,697 NFkB inh,Jurkat NFkB inh,Mdm2 MdmX PPI,aSyn UTR inh,Mdm2 MdmX conf,Full FLuc ctr
COc1cc(OC)cc(C(=O)NNC(=S)NCc2ccco2)c1,-6,-2,-30,-12,7,-18,nt,nt
COc1ccc([N+](=O)[O-])cc1NC(=S)NC(NC(=O)C(c1ccccc1)c1ccccc1)C(Cl)(Cl)Cl (centres undefined),9,-2,-4,2,89*,5,79*,29
Cc1cc(C)c2[nH]c(=O)c(CN(CC3CCCO3)C(=S)Nc3ccccc3)cc2c1 (centres undefined),12,12,-28,-7,-4,8,nt,nt
COc1cccc(CNC(=O)C2CCCN(S(=O)(=O)c3c(C)n[nH]c3C)C2)c1 (centres undefined),nt,6,-9,-1,24,17,nt,nt
Nc1cc(=O)[nH]c(SCc2nc3ccccc3n2Cc2ccccc2)n1,-7,6,-2,2,25,-43,nt,nt
COC(=O)c1c(NC(=O)c2ccccc2N(C)S(=O)(=O)c2ccccc2)sc2c1CCCC2,nt,6,nt,nt,nt,-1,nt,nt
Cc1cccc(/C=C2/Sc3ccc(C(=O)NCCCN4CCOCC4)cc3NC2=O)c1,115*,nt,-2,8,53*,-69,2,nt
Cc1ccc(C(C[N+](=O)[O-])c2c(-c3ccccc3O)[nH][nH]c2=O)cc1 (centres undefined),66,4,1,-4,32,-34,nt,nt
COc1ccccc1OCCNC(=O)c1ccc(C)o1,-7,-12,0,-7,9,-33,nt,nt
O=C(NC1=NCCS1)C1COc2ccccc2O1 (centres undefined),nt,39,-94,45,80*,98*,81*,34
O=C(/C=C/c1ccccc1Cl)c1ccc(O)cc1,25,-36,-2,5,55*,-360,12,nt
Cc1nc2ccc(NS(=O)(=O)c3c(F)cc(F)cc3Br)cc2s1,-8,-6,-18,7,4,nt,nt,nt
O=[N+]([O-])c1ccc(Cl)c(NC2=NCCCCC2)c1,nt,-20,3,2,15,-14,nt,nt
COc1ccc(C2=Nn3c(nnc3-c3ccccc3Cl)SC2)cc1OC1CCOC1 (centres undefined),25,-10,-15,-3,63*,nt,40,63*
O=[N+]([O-])c1ccc(N2CCN(c3ccc(Cl)nn3)CC2)cc1NC1CC1,0,3,-5,10,28,22,nt,nt
Cn1nnnc1Sc1ncnc2scc(-c3ccc(C(F)(F)F)cc3)c12,94*,-4,-80,25,98*,nt,99*,50*
